For some of these results: Measured potencies and affinities stand elsewhere. Some of the results follow. Calls of active or inactive are those of the source.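 The calls were made as follows, unless noted: active = primary screen hit whose calcium fluorescence ratio, in both repeats, exceeds the weak agonist control mean by 3 SD; inactive = the rest.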
Tests used:
[1] = nonspecific flux increase, KCNQ1-free cells – parental CHO cells, counter-screen for KCNQ1 potentiator project (AID 493006;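 active = duplicate-averaged activation above buffer control mean plus 5 SD of those controls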;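 as to activation: fluorescence ratio of max minus min over baseline after K+ and Tl+ depolarization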); details: parental CHO-K1 cells, FluxOR thallium flux, at 10 µM; hits give high values
[2] = biological target: Potassium voltage-gated channel subfamily KQT member 1 (Homo sapiens) (UniProt P51787); experiment: enhancement of KCNQ1 channel thallium flux – FluxOR thallium flux, CHO cells, duplicates, confirmation (AID 493007;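 active = potentiation averaged over duplicate wells exceeding buffer-only control mean by more than 3 SD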;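 as to outcome: cells depolarized by a potassium plus thallium sulfate stimulus after compound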;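 as to potentiation: 0% = buffer-only wells and 100% = R-L3 activator control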); details: KCNQ1 cell line, FluxOR thallium flux fluorescence, at 10 µM; hits give high values, % of reference activator effect, buffer zero
[3] = biological target: Potassium voltage-gated channel subfamily KQT member 2 (Rattus norvegicus) (UniProt O88943); experiment: KCNQ2 thallium flux enhancement – KCNQ2-CHO-K1 cells, selectivity assay for KCNQ1 potentiator project (AID 493009;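 active = mean duplicate potentiation above the buffer control mean plus 5 SD of buffer wells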;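 also: assay conditions were tuned for KCNQ1 rather than KCNQ2 modulators; signal is max minus min fluorescence divided by baseline after thallium stimulus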); details: FluxOR thallium flux fluorescence, at 10 µM; hits give high values, scaled: buffer 0, activator control 100
[4] = biological target: Potassium voltage-gated channel subfamily KQT member 1 (Homo sapiens) (UniProt P51787); experiment: KCNQ1 activators by electrophysiology – IonWorks patch clamp, KCNQ1-CHO cells, orthogonal assay for KCNQ1 potentiator project, confirmation (AID 493184;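 active = current rise at least 3 SD above the untreated control mean in each of two repeat wells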); details: automated patch clamp current, at 10 µM
[5] = tested on: TRPC4 beta (transient receptor potential cation channel C4), mouse; experiment: TRPC4 cation channel opening, retest – cell-based, Fluo4 calcium, HEK293 TRPC4beta/mu-opioid, duplicates, 10 µM, confirmation (AID 2426;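 active = fluorescence ratio normalized to control raised more than 50% in primary screen plus both repeat runs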;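 as to activation: percent rise of integrated ratio over buffer wells lacking compound which define 0%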); details: Fluo4 calcium fluorescence, at 10 µM; hits give high values
[6] = tested on: transient receptor potential cation channel C4 beta (TRPC4), mouse; experiment: TRPC4 cation channel opening, second retest – cell-based, second round, Fluo4, HEK293 TRPC4beta/mu-opioid, 1 µM, confirmation (AID 2461;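 active = primary screen active and over 50% activation in each of two duplicate runs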;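 as to activation: 0% = wells without test compound as baseline of integrated fluorescence ratio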); details: Fluo4 calcium fluorescence, at 1 µM; hits give high values
[7] = tested on: TRPC4 (transient receptor potential cation channel C4 beta), mouse; experiment: potentiation of DAMGO EC20 TRPC4 response – cell-based, second round, Fluo-4, HEK293 TRPC4beta/mu-opioid, 1 µM, confirmation (AID 2554;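 active = primary screen hit whose fluorescence ratio, in both repeats, exceeds the weak agonist control mean by 3 SD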); details: DAMGO EC20, Fluo-4 calcium flux, at 1 µM; hits give high values
[8] = tested on: TRPC4 beta (transient receptor potential cation channel C4), mouse; experiment: potentiation of DAMGO EC20 TRPC4 response – cell-based, Fluo-4, HEK293 TRPC4beta/mu-opioid, confirmation (AID 2555); details: DAMGO EC20, Fluo-4 calcium flux, at 10 µM; hits give high values
[9] = biological target: Short transient receptor potential channel 4 (Mus musculus) (UniProt Q9QUQ5); experiment: blockers of DAMGO-evoked TRPC4 calcium flux – cell-based, Fluo4, HEK293 TRPC4beta/mu-opioid, confirmation (AID 2636;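 active = calcium signal cut by more than 3 SD below the full-agonist control yet still positive, in both repeats and the earlier primary screen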); details: at 10 µM; hits give high values
[10] = biological target: Short transient receptor potential channel 4 (Mus musculus) (UniProt Q9QUQ5); experiment: blockers of DAMGO-evoked TRPC4 calcium flux – cell-based, second round, Fluo4, HEK293 TRPC4beta/mu-opioid, 1 µM, confirmation (AID 2637;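 active = calcium signal ratio cut to more than 3 SD under the fully stimulated control mean yet still positive, in both repeats and the primary screen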;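 as to inhibition: percent of integrated ratio relative to wells lacking test compound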); details: at 1 µM; hits give high values
[11] = biological target: Short transient receptor potential channel 4 (Mus musculus) (UniProt Q9QUQ5); experiment: potentiation of DAMGO-evoked TRPC4 calcium signal – cell-based, HEK293 TRPC4/mu-opioid, Fluo-4 calcium, EC20 DAMGO, dose response (AID 434941;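 active = earlier screen potentiator hit that boosts the TRPC4 ion channel at some dose, with a dose response; inactive = no potentiation, no dose response, or not a prior hit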;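 also: calcium entry triggered by an EC20 dose of DAMGO at the co-expressed mu-opioid receptor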)
[12] = biological target: Short transient receptor potential channel 6 (Mus musculus) (UniProt Q61143); experiment: TRPC6 blockade by TRPC4 inhibitor hits – cell-based, HEK293, membrane potential dye, duplicate, selectivity assay for TRPC4 inhibitor project, confirmation (AID 434948;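 active = active in primary screen and both duplicates, each dropping signal beyond three positive-control SD with fluorescence still positive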); details: HEK293 TRPC6, membrane potential dye fluorescence, at 10 µM; inhibition: hits give high values, stimulated with maximal-effect acetylcholine unless noted; outcome: stimulated with maximal-effect acetylcholine unless noted
[13] = biological target: Short transient receptor potential channel 6 (Mus musculus) (UniProt Q61143); experiment: TRPC6 opening by TRPC4 activator hits – cell-based, HEK293, membrane potential dye, duplicate, selectivity assay for TRPC4 activator project, confirmation (AID 434950;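 active = membrane potential signal rise above negative control mean plus 3 SD in both duplicates, also active in the earlier TRPC4 screen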;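 as to activation: 0% = buffer only wells and 100% = acetylcholine maximal-effect wells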); details: HEK293 TRPC6, membrane potential fluorescence, at 10 µM; activation: hits give high values; outcome: activation
[14] = biological target: Short transient receptor potential channel 6 (Mus musculus) (UniProt Q61143); experiment: positive modulators of mouse TRPC6 channel – HEK293 cells, membrane potential dye, duplicate, selectivity assay for TRPC4 potentiator project, confirmation (AID 434952;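 active = compound raising the membrane signal above positive-control mean plus 3 SD in both repeats, and a primary screen hit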); details: HEK293 TRPC6, membrane potential dye fluorescence, at 10 µM; maximal acetylcholine added after compound unless noted
[15] = biological target: Short transient receptor potential channel 4 (Mus musculus) (UniProt Q9QUQ5); experiment: calcium flux activators in TRPC4/5HT1a cells, counter-screen for TRPC4 activator project, cell-based, second counter screen, HEK293 TRPC4/5HT1a, Fluo-4 (AID 434977;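 active = calcium signal rise above buffer-control mean plus 5 SD in both duplicates, and also a hit in the primary screen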;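 as to activation: plate controls were assay buffer for no effect and maximal serotonin response for full effect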); details: Fluo-4 calcium flux, at 10 µM; hits give high values
[16] = serotonin-gated TRPC4 signal block – cell-based, second counter screen, HEK293 TRPC4/5HT1a, Fluo-4, counter-screen for TRPC4 inhibitor project, confirmation (AID 434978;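 active = primary screen active whose calcium signal fell more than 3 SD beyond the full-serotonin control mean in both duplicate plates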;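 also: serotonin given first at submaximal then at maximal dose after compound preincubation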); details: Fluo-4 calcium flux, at 10 µM; inhibition: hits give high values, serotonin added to trigger calcium flux unless noted; outcome: serotonin added to trigger calcium flux unless noted
[17] = tested on: TRPC4 (mouse), co-expressed with 5HT1a in HEK293; experiment: enhancement of serotonin-evoked TRPC4 response – cell-based, second counter screen, HEK293 TRPC4/5HT1a, Fluo-4, counter-screen for TRPC4 potentiator project, confirmation (AID 434979;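 active = signal rise over 3 SD above mean of control wells given weak agonist, in both repeats and first screen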); details: Fluo-4 calcium flux, at 10 µM; outcome: serotonin added at its EC20 dose unless noted; potentiation: hits give high values, serotonin added at its EC20 dose unless noted
[18] = nonspecific calcium rise without TRPC4 – cell-based, HEK293 mu-opioid receptor line, counter-screen for TRPC4 activator project, confirmation (AID 449723;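 active = hit in primary screen, with calcium signal over 5 SD above buffer well mean in both duplicates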;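 also: counter screen cells carry the mu-opioid receptor alone and lack TRPC4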); details: HEK293 mu-opioid cells, Fluo-4 calcium fluorescence, at 10 µM; hits give high values
[19] = nonspecific potentiation of DAMGO calcium response – cell-based, HEK293 mu-opioid receptor line, counter-screen for TRPC4 allosteric potentiator project, confirmation (AID 449724;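 active = calcium signal rise more than 3 SD above the low-dose agonist control mean, in both duplicate plates and the primary screen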); details: HEK293 mu-opioid receptor cells, Fluo-4 calcium flux, at 10 µM; compound added before EC20 DAMGO stimulus unless noted
[20] = biological target: Short transient receptor potential channel 4 (Mus musculus) (UniProt Q9QUQ5); experiment: block of DAMGO-driven TRPC4 calcium entry – cell-based, HEK293 TRPC4/mu-opioid, Fluo-4 calcium, dose response (AID 434942;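 active = primary screen inhibitor hit that blocks the TRPC4 channel at some tested dose, yielding a dose curve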)
[21] = biological target: Short transient receptor potential channel 4 (Mus musculus) (UniProt Q9QUQ5); experiment: DAMGO-gated TRPC4 membrane potential modulation – cell-based, second specificity screen, HEK293 TRPC4/mu-opioid, selectivity assay for TRPC6 inhibitor project, confirmation (AID 2776;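 active = compounds whose fluorescence signal differed from control wells by over 3 SD, either direction, in both duplicate plates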); details: HEK293 TRPC4/MOR, membrane potential dye fluorescence; at 10 µM; hits give high values; channel activated by saturating DAMGO dose
[22] = tested on: transient receptor potential cation channel C4 (TRPC4), mouse; experiment: membrane potential change in TRPC4 cells – cell-based, HEK293 TRPC4/mu-opioid, membrane potential dye, selectivity assay for TRPC6 inhibitor project, confirmation (AID 2777;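 active = rise or fall in signal beyond 3 SD of buffer-only wells in both replicate plates, either sign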;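 also: integrated kinetic ratio of fluorescence range over baseline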); details: membrane potential fluorescence, at 10 µM
[23] = parental HEK293 depolarization signal interference – cell-based, second counter screen, counter-screen for TRPC6 inhibitor project, confirmation (AID 2779;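 active = membrane potential signal moving either way by over 3 SD of the maximum-effect control, in both duplicate plates, meaning non-specific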); details: parental HEK293 membrane potential dye fluorescence; at 10 µM; maximal acetylcholine challenge after compound addition
[24] = nonspecific voltage dye signal in HEK293 – cell-based, parental HEK293, counter-screen for TRPC6 inhibitor project, confirmation (AID 2780;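 active = membrane potential signal shifting up or down by more than 3 SD of buffer-only wells, on both duplicate plates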); details: parental HEK293 membrane potential dye fluorescence; at 10 µM
[25] = biological target: Short transient receptor potential channel 6 (Mus musculus) (UniProt Q61143); experiment: blockers of TRPC6 cation channel activity – HEK293 cells, membrane potential dye, duplicate, confirmation (AID 488960;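 active = fluorescence ratio falls more than 5 SD below the full-stimulation control mean, in both duplicate runs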); details: ACh-evoked depolarization, at 10 µM; hits give high values
[26] = biological target: Short transient receptor potential channel 6 (Mus musculus) (UniProt Q61143); experiment: mouse TRPC6 channel activators, confirmation, HEK293 cells, membrane potential dye, duplicate (AID 488961;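 active = ratio signal rise beyond 5 SD above unstimulated control wells' mean, seen in both duplicate runs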); details: HEK293-TRPC6 membrane potential dye fluorescence, FDSS; at 10 µM

Sequence of Potassium voltage-gated channel subfamily KQT member 1 (Homo sapiens) (P51787 whole entry, looked up): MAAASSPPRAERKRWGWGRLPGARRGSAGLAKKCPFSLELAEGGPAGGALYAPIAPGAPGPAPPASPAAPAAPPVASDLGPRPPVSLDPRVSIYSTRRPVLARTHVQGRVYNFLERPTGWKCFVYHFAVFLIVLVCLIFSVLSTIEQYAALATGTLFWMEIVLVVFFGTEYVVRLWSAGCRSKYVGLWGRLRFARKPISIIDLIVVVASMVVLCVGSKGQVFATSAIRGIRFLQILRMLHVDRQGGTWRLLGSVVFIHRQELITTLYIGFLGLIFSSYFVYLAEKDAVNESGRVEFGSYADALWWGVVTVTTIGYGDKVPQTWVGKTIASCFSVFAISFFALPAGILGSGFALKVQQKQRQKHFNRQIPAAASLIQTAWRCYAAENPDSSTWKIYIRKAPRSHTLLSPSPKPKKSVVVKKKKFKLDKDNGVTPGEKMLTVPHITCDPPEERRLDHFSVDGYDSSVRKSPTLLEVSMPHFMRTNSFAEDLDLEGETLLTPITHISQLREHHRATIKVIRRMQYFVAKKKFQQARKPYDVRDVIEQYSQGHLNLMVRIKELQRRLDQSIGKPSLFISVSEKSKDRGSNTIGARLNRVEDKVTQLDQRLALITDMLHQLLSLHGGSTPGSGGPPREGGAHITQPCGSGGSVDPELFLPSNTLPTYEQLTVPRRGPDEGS
Sequence of Short transient receptor potential channel 6 (Mus musculus) (Q61143 whole entry, looked up): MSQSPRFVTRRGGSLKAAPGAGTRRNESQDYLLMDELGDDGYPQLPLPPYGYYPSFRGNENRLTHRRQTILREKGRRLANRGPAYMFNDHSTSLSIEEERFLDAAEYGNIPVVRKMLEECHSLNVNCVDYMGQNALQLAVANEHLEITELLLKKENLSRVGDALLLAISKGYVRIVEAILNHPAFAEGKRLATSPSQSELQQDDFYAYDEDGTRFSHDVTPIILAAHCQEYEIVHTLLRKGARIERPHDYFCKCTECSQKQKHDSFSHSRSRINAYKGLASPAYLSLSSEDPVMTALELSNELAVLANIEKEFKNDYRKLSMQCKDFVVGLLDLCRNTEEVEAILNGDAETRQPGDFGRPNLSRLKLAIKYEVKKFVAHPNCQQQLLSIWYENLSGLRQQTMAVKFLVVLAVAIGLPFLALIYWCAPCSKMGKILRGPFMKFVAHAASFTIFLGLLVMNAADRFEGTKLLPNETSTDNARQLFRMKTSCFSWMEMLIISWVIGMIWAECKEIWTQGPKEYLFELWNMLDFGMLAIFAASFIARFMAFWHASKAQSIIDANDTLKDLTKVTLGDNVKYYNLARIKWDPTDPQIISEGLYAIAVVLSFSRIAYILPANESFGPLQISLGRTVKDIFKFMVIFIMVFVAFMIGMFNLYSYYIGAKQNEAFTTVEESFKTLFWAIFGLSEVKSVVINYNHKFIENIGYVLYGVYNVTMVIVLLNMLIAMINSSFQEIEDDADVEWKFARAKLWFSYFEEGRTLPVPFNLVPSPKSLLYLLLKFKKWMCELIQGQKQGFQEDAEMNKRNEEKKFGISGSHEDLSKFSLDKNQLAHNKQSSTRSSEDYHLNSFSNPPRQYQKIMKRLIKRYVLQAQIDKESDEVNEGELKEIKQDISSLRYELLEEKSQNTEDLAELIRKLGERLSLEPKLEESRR
Sequence of Short transient receptor potential channel 4 (Mus musculus) (Q9QUQ5 whole entry, looked up): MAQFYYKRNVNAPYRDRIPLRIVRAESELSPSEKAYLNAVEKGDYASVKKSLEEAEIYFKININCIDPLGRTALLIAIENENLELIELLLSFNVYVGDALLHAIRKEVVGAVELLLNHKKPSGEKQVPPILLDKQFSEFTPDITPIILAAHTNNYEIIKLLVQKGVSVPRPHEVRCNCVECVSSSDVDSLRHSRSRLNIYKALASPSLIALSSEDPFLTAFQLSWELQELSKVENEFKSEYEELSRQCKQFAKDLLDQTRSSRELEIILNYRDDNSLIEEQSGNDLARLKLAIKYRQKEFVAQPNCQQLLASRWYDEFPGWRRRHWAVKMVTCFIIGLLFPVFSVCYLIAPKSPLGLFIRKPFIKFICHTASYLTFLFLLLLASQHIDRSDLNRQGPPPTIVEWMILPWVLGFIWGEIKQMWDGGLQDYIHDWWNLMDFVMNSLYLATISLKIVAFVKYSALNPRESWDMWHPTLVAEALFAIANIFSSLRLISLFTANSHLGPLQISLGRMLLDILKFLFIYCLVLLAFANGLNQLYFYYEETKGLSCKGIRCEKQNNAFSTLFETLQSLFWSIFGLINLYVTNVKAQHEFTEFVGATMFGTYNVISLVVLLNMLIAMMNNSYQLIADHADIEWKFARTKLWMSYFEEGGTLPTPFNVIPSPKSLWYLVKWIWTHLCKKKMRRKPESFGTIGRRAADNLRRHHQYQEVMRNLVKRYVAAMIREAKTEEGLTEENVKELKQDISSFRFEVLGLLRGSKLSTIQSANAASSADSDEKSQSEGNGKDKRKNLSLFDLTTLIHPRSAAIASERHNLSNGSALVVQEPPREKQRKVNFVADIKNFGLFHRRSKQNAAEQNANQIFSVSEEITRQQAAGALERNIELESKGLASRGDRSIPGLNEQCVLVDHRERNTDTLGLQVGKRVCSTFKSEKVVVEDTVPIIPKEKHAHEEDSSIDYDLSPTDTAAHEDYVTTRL
Sequence of Potassium voltage-gated channel subfamily KQT member 2 (Rattus norvegicus) (O88943 whole entry, looked up): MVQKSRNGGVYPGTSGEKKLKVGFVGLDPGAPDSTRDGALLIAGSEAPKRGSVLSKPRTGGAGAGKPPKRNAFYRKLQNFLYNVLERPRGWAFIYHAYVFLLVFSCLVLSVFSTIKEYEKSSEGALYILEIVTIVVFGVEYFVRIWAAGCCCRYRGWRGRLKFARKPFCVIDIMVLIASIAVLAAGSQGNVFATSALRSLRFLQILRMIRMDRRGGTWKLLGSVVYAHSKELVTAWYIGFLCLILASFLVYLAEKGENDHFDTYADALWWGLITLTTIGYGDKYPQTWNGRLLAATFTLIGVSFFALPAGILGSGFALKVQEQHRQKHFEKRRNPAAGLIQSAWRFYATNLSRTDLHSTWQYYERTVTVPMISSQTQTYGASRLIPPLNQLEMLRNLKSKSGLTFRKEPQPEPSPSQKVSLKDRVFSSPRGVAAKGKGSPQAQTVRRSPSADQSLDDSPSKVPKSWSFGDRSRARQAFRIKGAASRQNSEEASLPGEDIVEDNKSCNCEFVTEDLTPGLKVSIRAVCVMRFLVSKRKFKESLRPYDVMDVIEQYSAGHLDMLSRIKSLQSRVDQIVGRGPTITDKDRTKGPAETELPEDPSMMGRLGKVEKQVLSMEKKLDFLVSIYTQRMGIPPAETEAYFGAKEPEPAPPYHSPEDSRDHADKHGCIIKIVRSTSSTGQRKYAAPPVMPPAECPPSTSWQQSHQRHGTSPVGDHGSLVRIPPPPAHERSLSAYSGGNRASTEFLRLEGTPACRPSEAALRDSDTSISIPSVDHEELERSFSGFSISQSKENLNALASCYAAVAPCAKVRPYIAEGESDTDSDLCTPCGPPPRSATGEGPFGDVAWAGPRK

COc1ccccc1N(CC(=O)NC1CCCC1)C(=O)c1cnn(C(C)C)c1
inactive: outcome [1] | outcome [2] | outcome [3] | outcome [4]

O=[N+]([O-])c1cc2c(cc1CNCCc1ccc3c(c1)OCO3)OCO2
inactive: outcome [6] | outcome [7] | outcome [8] | outcome [11] | outcome [12] inactive [setting not given] | outcome [13] | outcome [14] inactive [setting not given] | outcome [15] | outcome [16] inactive [setting not given] | outcome [17] inactive [setting not given] | outcome [18] | outcome [19] inactive [setting not given]
active: activation [5] 62% | inhibition [9] 91% | inhibition [10] 39%

C[C@H]1OC[C@@H](C[N+](C)(C)C)O1
inactive: outcome [7] | outcome [8] | outcome [9] | outcome [10] | outcome [11] | outcome [20] | outcome [12] | outcome [14] | outcome [16] | outcome [17] | outcome [19]
active: activation [5] 152% | activation [6] 99% | activation [13] 96% | activation [15] 85% | activation [18] 87.7%

Cn1c(N2CCNCC2)nc2ccccc21
inactive: outcome [7] | outcome [8] | outcome [9] | outcome [10] | outcome [11] | outcome [20] | outcome [12] | outcome [14] | outcome [16] | outcome [17] | outcome [18] | outcome [19]
active: activation [5] 117% | activation [6] 92% | activation [13] 31.5% | activation [15] 34.7%

Nc1cc(N2CCNCC2)ccc1[N+](=O)[O-]
active: activation [5] 199% | activation [6] 84% | activation [15] 10.7% | potentiation [17] 38.4%
inactive: outcome [7] | outcome [8] | outcome [9] | outcome [10] | outcome [20] | outcome [12] | outcome [13] | outcome [14] | outcome [16] | outcome [18] | outcome [19]

Cc1ccc(C[n+]2c(-c3ccc(C)cc3)cc(-c3ccc(C)cc3)cc2-c2ccc(C)cc2)cc1
inactive: outcome [6] | outcome [7] | outcome [8] | outcome [9] | outcome [10] | outcome [11] | outcome [20] | outcome [12] | outcome [13] | outcome [14] | outcome [16] | outcome [17] | outcome [19] | outcome [4]
active: activation [5] 152% | activation [15] 48.5% | activation [18] 19.8% | activation [1] 142% | potentiation [2] 124% | potentiation [3] 185%

COc1cccc(-c2nc3ccc(N4CCN(C)CC4)cc3[nH]2)c1
inactive: outcome [22] | outcome [23] | outcome [24] | outcome [25] | outcome [26]
active: inhibition [21] 74%

N=c1c[n+](CC23CC4CC(CC(C4)C2)C3)[n-]o1
active: activation [5] 294% | activation [6] 114% | activation [13] 38%
inactive: outcome [7] | outcome [8] | outcome [9] | outcome [10] | outcome [11] | outcome [20] | outcome [12] | outcome [14] | outcome [15] | outcome [16] | outcome [17] | outcome [18] | outcome [19]

CN(C)C(CNC(=O)Cc1ccc(Br)cc1)c1ccccc1 (stereo not drawn)
active: activation [5] 96% | activation [6] 133% | activation [13] 38.5%
inactive: outcome [7] | outcome [8] | outcome [9] | outcome [10] | outcome [11] | outcome [20] | outcome [12] | outcome [14] | outcome [15] | outcome [16] | outcome [17] | outcome [18] | outcome [19]

CN1CCN(c2ccc([N+](=O)[O-])c3cccnc23)CC1
inactive: outcome [9] | outcome [10] | outcome [11] | outcome [20] | outcome [12] | outcome [13] | outcome [14] | outcome [16] | outcome [18] | outcome [19]
active: activation [5] 85% | activation [6] 78% | potentiation [7] 33% | potentiation [8] 26% | activation [15] 25.7% | potentiation [17] 16.9%

COc1ccc(CCNCc2ccc(SC)cc2)cc1
inactive: outcome [6] | outcome [7] | outcome [8] | outcome [9] | outcome [10] | outcome [11] | outcome [20] | outcome [12] inactive [setting not given] | outcome [14] inactive [setting not given] | outcome [16] inactive [setting not given] | outcome [17] inactive [setting not given] | outcome [18] | outcome [19] inactive [setting not given]
active: activation [5] 122% | activation [13] 65.5% | activation [15] 21.7%

Cc1ccc(C)c(NC(=S)NCCc2cnc[nH]2)c1
inactive: outcome [6] | outcome [7] | outcome [8] | outcome [9] | outcome [10] | outcome [11] | outcome [20] | outcome [12] | outcome [13] | outcome [14] | outcome [16] | outcome [17] | outcome [18] | outcome [19]
active: activation [5] 137% | activation [15] 69.3%

O=C(CCCN1CCC2(CC1)C(=O)NCN2c1ccccc1)c1ccc(F)cc1
inactive: outcome [6] | outcome [7] | outcome [8] | outcome [9] | outcome [10] | outcome [11] | outcome [20] | outcome [12] | outcome [14] | outcome [16] | outcome [17] | outcome [19] | outcome [4]
active: activation [5] 193% | activation [13] 39.5% | activation [15] 86.7% | activation [18] 48% | activation [1] 336% | potentiation [2] 55.5% | potentiation [3] 323%

Cn1cc[n+](C)c1P(=S)(c1ccccc1)c1ccccc1
inactive: outcome [5] | outcome [6] | outcome [7] | outcome [8] | outcome [9] | outcome [10] | outcome [11] | outcome [20] | outcome [12] | outcome [13] | outcome [14] | outcome [15] | outcome [16] | outcome [17] | outcome [18] | outcome [19]
